A selection: hits, their analogues and other compounds. The true share with any hit is near 10%.
hNpr1 antagonist = antagonists of human natriuretic peptide receptor Npr1; P16066; 76,000 tested, 1.6% active; HEK293 hNpr1 GloSensor cGMP, ANP-stimulated luminescence; Potency, µM (highest dose often 46.3 µM), without a hit: top-dose activity change, negative = inhibition, usual class: inhibitors; calls by dose curve; note: % is set by controls: 0 for no effect and ±100 for the full control effect; nearly all actives have a fitted effect of over 60% in size
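HEK293 cells stably expressing human Npr1 and cGMP GloSensor pGS-40F, loaded 2 h with 2% GloSensor reagent, given compound 30 min at room temperature. Luminescence read before and 20 min after 0.1 nM hNppA.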
FLuc inh = blocks purified firefly luciferase enzyme activity; Potency, µM (doses to about 115 µM), usual class: inhibitors; AID 1347043; 76,000 tested, 2.5% active; P08659; purified P. pyralis luciferase, luminescence, biochemical; note: % is set by controls: 0 for no effect and ±100 for the full control effect; nearly all actives have a fitted effect of over 65% in size
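Cell-free enzyme assay, 10nM P. pyralis luciferase, luciferin and ATP each at 10uM. Inhibition profiled over a 6-point titration, read as luminescence.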
NIH3T3 tox = NIH 3T3 cell cytotoxicity; NIH 3T3 viability, CellTiter-Glo ATP luminescence, 48-72 h; Potency, µM (doses to about 96.7 µM), without a hit: at the top dose activity change, negative = cytotoxicity, usual class: inhibitors; 94,000 tested, 4.3% active; AID 1345082; note: % is set by controls: 0 for no effect and ±100 for the full control effect; nearly all actives have a fitted effect of over 55% in size
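ATP-dependent luminescence (CellTiter-Glo) served as the viability signal for NIH 3T3 cells treated with compound for 48 or 72 hr at 37 °C.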
GPT2 inhibitor = GPT2 alanine aminotransferase inhibition; Q8TD30; Recombinant GPT2, coupled pyruvate oxidase/HRP Amplex Red fluorescence; Potency, µM (top dose mostly 57.7 µM), without a hit: top-dose activity change, negative = inhibition, hits mostly inhibitors; 100,000 tested, 0.25% active; AID 1671188; note: % is set by controls: 0 for no effect and ±100 for the full control effect; nearly all actives have a fitted effect of over 60% in size
Target sequence (Q8TD30 whole entry, looked up): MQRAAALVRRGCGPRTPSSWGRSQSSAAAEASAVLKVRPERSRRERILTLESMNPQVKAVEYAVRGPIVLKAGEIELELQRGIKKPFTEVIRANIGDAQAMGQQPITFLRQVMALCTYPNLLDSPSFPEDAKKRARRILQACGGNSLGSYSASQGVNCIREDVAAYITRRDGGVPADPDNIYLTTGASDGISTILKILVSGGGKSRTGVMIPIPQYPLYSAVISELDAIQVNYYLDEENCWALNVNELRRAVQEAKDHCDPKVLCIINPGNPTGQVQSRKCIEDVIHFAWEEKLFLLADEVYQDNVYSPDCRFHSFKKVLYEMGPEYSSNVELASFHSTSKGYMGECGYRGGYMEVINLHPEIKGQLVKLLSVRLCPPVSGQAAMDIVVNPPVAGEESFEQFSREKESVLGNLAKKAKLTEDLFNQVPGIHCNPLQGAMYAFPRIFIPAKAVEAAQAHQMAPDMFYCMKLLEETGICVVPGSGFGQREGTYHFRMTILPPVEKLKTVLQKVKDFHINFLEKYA
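Fluorescence of coupled pyruvate oxidase/HRP/Amplex Red system (50uM Amplex, 30 min, dark) reports pyruvate formed by GPT2. Enzyme reaction: 10ng/uL GPT2, 2mM L-alanine, 250uM a-KG, 30 min room temperature, pH 7.5; 50uM AOA control.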
HEK293 tox = cytotoxic compounds in HEK 293 cells. HEK 293 viability, ATP luminescence (CellTiter-Glo), 48-72 h. Potency, µM (top dose mostly 115 µM), for the others: top-dose activity change, negative = cytotoxicity, hits mostly inhibitors. 94,000 tested, 6.6% active; note: % is set by controls: 0 for no effect and ±100 for the full control effect; nearly all actives have a fitted effect of over 60% in size
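Read-out: CellTiter-Glo ATP luminescence. Cells: HEK 293, 250 cells/well. Exposure: 48 or 72 hr, 37 degree Celsius.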
NPR1 antag cnf = confirmation of human Npr1 natriuretic peptide receptor antagonists | shares compounds with hNpr1 antagonist | HEK293 hNpr1 cGMP GloSensor luminescence, ANP-stimulated | Potency, µM (doses to about 57.6 µM), for the others: at the top dose activity change, negative = inhibition, actives largely listed as inhibitors | 1,400 tested, 76% active | AID 1347044; calls by dose curve; note: nearly all actives have a fitted effect of over 70% in size
Npr2 selectivity = hNpr2 antagonism, selectivity versus Npr1; HEK293 hNpr2 GloSensor cGMP luminescence, CNP-stimulated; 1,400 tested, 67% active; shares compounds with hNpr1 antagonist; AID 1347046; Potency, µM (top dose mostly 57.6 µM), for the others: at the top dose activity change, negative = inhibition, hits mostly inhibitors; calls by dose curve; note: nearly all actives have a fitted effect of over 70% in size
FLuc counter = FLuc enzyme inhibition, Npr1 counter-screen; shares compounds with hNpr1 antagonist; purified FLuc enzyme, luminescence, Km substrate; Potency, µM (titrated, usually from 57.6 µM), for the others: at the highest dose activity change, negative = inhibition, most hits filed as inhibitors; 1,400 tested, 0.7% active; note: series mostly up to about 58 µM; 0% is about no effect
GloSensor ctrl = reduces cGMP signal in GloSensor control cells; 1,400 tested, 69% active; shares compounds with hNpr1 antagonist; Potency, µM (doses to about 57.6 µM), for the others: at the top dose activity change, negative = inhibition, usual class: inhibitors; HEK293 GloSensor cGMP, SNP-stimulated, luminescence; calls by dose curve; note: % is set by controls: 0 for no effect and ±100 for the full control effect; nearly all actives have a fitted effect of over 70% in size
* = called active by the depositor; [ ] = dose if it differs, or a comment. Unless noted, calls come from the whole dose curve; as a rule, active = well fitted curve in the direction sought with a large enough effect; inconclusive = small, poorly fitted or top-dose-only effect, or another doubt; inactive = no such curve, though single readings can be large; an effect the other way counts as inactive or inconclusive. Potency is the fitted concentration of half-maximal effect.

For CCN(CC)C(=O)N1CC(Oc2ccc(-c3noc(COC)n3)cc2)C1 the results were hNpr1 antagonist 10µM*, FLuc inh inactive, NIH3T3 tox inconclusive, GPT2 inhibitor -7.9%, HEK293 tox inconclusive, NPR1 antag cnf 9.68µM*, Npr2 selectivity 8.62µM*, FLuc counter 3.1% and GloSensor ctrl 6.85µM*.
COc1ccc(-c2cn3c(n2)CO[C@@H](CNS(=O)(=O)c2ccc(C)cc2)C3)cc1 was read as hNpr1 antagonist 28.2µM*, FLuc inh inactive, NIH3T3 tox -31.8%[174 µM], GPT2 inhibitor -53.6%[88.5 µM], HEK293 tox -11.5%[172 µM], NPR1 antag cnf 31.4µM*, Npr2 selectivity 31.4µM*, FLuc counter inconclusive and GloSensor ctrl 28µM*.
Screening COc1cccc(N2C(=O)NC(=NC3CCCC3)C23CCCN(CC2CCCCC2)C3)c1 (centres undefined) returned NIH3T3 tox inconclusive, GPT2 inhibitor 4.7% and HEK293 tox inconclusive.
`COc1ccc(CN2C[C@H]3CN(Cc4ccc(C)cc4)CCN3C2=O)cc1` gave hNpr1 antagonist 17.8µM*, FLuc inh inactive, NIH3T3 tox inconclusive, GPT2 inhibitor -4.3%[88.5 µM], HEK293 tox inconclusive, NPR1 antag cnf 17.7µM*, Npr2 selectivity 22.2µM*, FLuc counter -8.1%[86.2 µM] and GloSensor ctrl 19.8µM*.
For COc1ccc(C(=O)N2CCC3(CC2)N=C(c2ccc(Cl)cc2)NO3)cc1 the results were hNpr1 antagonist 10µM*, FLuc inh inactive, NIH3T3 tox -15.5%, GPT2 inhibitor inactive, HEK293 tox inconclusive, NPR1 antag cnf 17.2µM*, Npr2 selectivity 19.3µM*, FLuc counter -13.2% and GloSensor ctrl 9.68µM*.
For Cn1nccc1CN1CCCC2(CN[S+](=O)([O-])c3ccccc3N2)C1 (centres undefined) the results were hNpr1 antagonist 13.9%, FLuc inh inactive, NIH3T3 tox -8.2%, GPT2 inhibitor inactive and HEK293 tox -0.9%.
Screening O=C(c1ccc2[nH]ccc2c1)N1CCCN(c2cc(-c3ccc(Br)cc3)[nH]n2)CC1 returned hNpr1 antagonist 4.47µM*, FLuc inh inactive, NIH3T3 tox 31.6µM*, GPT2 inhibitor inconclusive, HEK293 tox 22.4µM*, NPR1 antag cnf 24.3µM*, Npr2 selectivity 24.3µM*, FLuc counter -12.8% and GloSensor ctrl 19.3µM*.
For O=C(Nc1ccc(Cl)cc1)c1nc2c(o1)CCN(Cc1cccc(F)c1F)CC2 the results were hNpr1 antagonist 3.55µM*, FLuc inh inactive, NIH3T3 tox inconclusive, GPT2 inhibitor -3.3%[88.5 µM], HEK293 tox 31.6µM*, NPR1 antag cnf 6.27µM*, Npr2 selectivity 9.94µM*, FLuc counter -5.6%[86.2 µM] and GloSensor ctrl 7.03µM*.
CC(C)c1nncn1C1CCN(S(=O)(=O)c2ccc(Br)s2)CC1 was read as hNpr1 antagonist 11.2µM*, FLuc inh inactive, NIH3T3 tox inconclusive, GPT2 inhibitor inactive, HEK293 tox inconclusive, NPR1 antag cnf 24.3µM*, Npr2 selectivity inconclusive, FLuc counter 2.3% and GloSensor ctrl 21.7µM*.
`O=C(CCc1c[nH]c2ccccc12)Nc1cccc(-c2nnc3n2CCCC3)c1` gave hNpr1 antagonist -15.1%, FLuc inh inactive, NIH3T3 tox inconclusive, GPT2 inhibitor inactive and HEK293 tox inconclusive.
CCOc1ccccc1C(=O)N1CCC2(CC1)NC(=O)N(Cc1ccccc1)C2=O was read as hNpr1 antagonist 3.5%, FLuc inh inactive, NIH3T3 tox -19.9%, GPT2 inhibitor 2.7% and HEK293 tox -21.5%.
For CCc1ccc(C(=O)N2CCC(Cc3nc(C(C)C)no3)CC2)cc1 the results were hNpr1 antagonist 15.8µM*, FLuc inh inactive, NIH3T3 tox inconclusive, GPT2 inhibitor inactive, HEK293 tox inconclusive, NPR1 antag cnf 27.3µM*, Npr2 selectivity inconclusive, FLuc counter 2.4% and GloSensor ctrl 24.3µM*.
CNC(=O)N1CCC(Cc2noc(C3CCOCC3)n2)C1 (centres undefined) was read as hNpr1 antagonist -6.0%, FLuc inh inactive, NIH3T3 tox -1.3%, GPT2 inhibitor inactive and HEK293 tox -23.4%.
Screening Cc1nccc(N2CCC(Oc3cnc4c(ccn4CCN[S+](C)(=O)[O-])c3)CC2)n1 returned hNpr1 antagonist 28.2µM*, FLuc inh inactive, NIH3T3 tox inconclusive, GPT2 inhibitor 3.4%[88.5 µM], HEK293 tox inconclusive, NPR1 antag cnf 31.4µM*, Npr2 selectivity 35.3µM*, FLuc counter -1.8%[86.2 µM] and GloSensor ctrl 25µM*.
For O=C(CCc1ccccc1)N1CCC(Cc2nc(-c3ccc(F)cc3)no2)CC1 the results were hNpr1 antagonist 5.01µM*, FLuc inh inactive, NIH3T3 tox inconclusive, GPT2 inhibitor -9.1%, HEK293 tox 44.7µM*, NPR1 antag cnf 6.11µM*, Npr2 selectivity 7.69µM*, FLuc counter 1.2% and GloSensor ctrl 5.44µM*.
`COCCN1C(=O)CS(=O)(=O)C12CCN(C(=O)c1ccc(F)c(F)c1)CC2` gave hNpr1 antagonist 0.9%, FLuc inh inactive, NIH3T3 tox -16.6%, GPT2 inhibitor -16.4% and HEK293 tox -6.4%.
For CC[C@H]1CN(S(=O)(=O)c2c(C)noc2C)CC[C@H]1CC(=O)NCc1ccco1 the results were hNpr1 antagonist -20.7%[70.6 µM], FLuc inh inactive, NIH3T3 tox -21.5%[138 µM], GPT2 inhibitor 4.5%[88.5 µM] and HEK293 tox -20.7%[172 µM].

Bioassay records deposited in PubChem BioAssay by National Center for Advancing Translational Sciences (NCATS).
